Data from PubChem BioAssay AID588856 (National Center for Advancing Translational Sciences (NCATS), 2011).
Hit rate of the full screen: of about 410,000 compounds, about 3,100 (0.76%) were called active. This excerpt belongs to a sample that is enriched for actives. Values without a mark were called inactive. Calls follow the shape of the dose curve; as a rule, active = well fitted cell-killing curve with a large enough effect; inactive = no such curve, though single readings can be large or run the other way.

Assay: qHTS for Inhibitors of TGF-b: Cytotox Counterscreen
Settings: HepG2 CAGA-GFP viability, ATP luminescence, 18 h; series mostly up to 46.1 µM; activity change, negative = cytotoxicity: at the top concentration
Excerpt: TGF-b is a main component in the TGF-b signaling pathway which plays diverse roles in cellular and development pathways. TGF-b is mediated by transcription factors called "Smads". Although the Smad-dependent pathway is the primary canonical TGF-b signaling mode, TGF-b1 can also activate alternative signaling pathways, including those involving MAPK (ERK, JNK and p38). This interaction may mediate or enhance Smad-dependent responses, or can exert Smad-independent effects. The complexity of this signaling cascade allows the TGF-b superfamily to perform unique, overlapping or redundant functions. We believe that targeting the TGF-beta pathway at the Smad-transcription factor level may eliminate the consequences of disrupting the entire pathway and offer specificity without affecting other signaling pathways. Smad3 is the primary transducer of TGF-b's signals and Smad3 regulates many functions attributed to TGF-b signaling. We hypothesize that Smad3 inhibitors will selectively eliminate Smad3-specific TGF-beta signals without undesired off-target effects. We aim to identify Smad3-small molecule antagonists using a quantitative high throughput screening (qHTS) approach.
A high-throughput assay was developed to screen the NIH Molecular Libraries Small Molecule Repository (MLSMR). This is a cell based assay, where TGF-b is tagged with GFP. This is a counterscreen that evaluates the cytotoxicity of the compounds that were screened in the primary cell-based screen (AID 588855).
MH087449NIH Chemical Genomics Center [NCGC]
NIH Molecular Libraries Probe Centers Network [MLPCN]
Assay Submitter (PI): Sushil Rane, National Institute of […]
Suspensions of trypsinized HEPG2 CAGA-GFP cells were dispensed into white, tissue culture-treated, solid 1536-well plates at 5uL/well (1000 cells/well final concentration) in DMEM medium supplemented with 1% FBS. Plates were incubated at 37 degrees C for 2 hours, after which 23 nL of compounds or DMSO were delivered to each well using a pin tool. One uL of recombinant TGF-beta in DMEM (1% FBS) was then dispensed (500 pg/mL final concentration), and plates were incubated at 37 degrees C for 18 hours. Two uL of CellTiter Glo (Promega), a luminescence-based viability reagent, was dispensed, followed by a 10 minute room temperature incubation. The plates were then measured on a PerkinElmer ViewLux plate reader for luminescence (clear filter) using a 5 second exposure. The %Activity was determined from the corrected luminescence values. Wells containing media only (no cells) were used to normalize %Activity of identified toxic compounds; media-only wells corresponded to 100%Activity (complete cell-killing), while DMSO-dosed cell controls were used to normalize 0%Activity (no toxicity).
Concentration-response curves were fitted to the signals arising from the resulting luminescence. The concentration-effect curves were then classified based on curve quality (r2), response magnitude and degree of measured activity, and compounds were subsequently categorized based on their curve class.
Potency is read from the fitted curve at half-maximal effect.

Structure (SMILES) | activity change, negative = cytotoxicity [%] | Potency
COc1ccc2c(c1O)-c1cccc3c1[C@@H](C2)N(C)CC3 | -17.1 | –
N#Cc1c(Cl)c(Cl)c(Cl)c(C#N)c1Cl | – | 0.316 µM (active)
COC(=O)C1=C(c2ccccc2)C[C@@H]2CC[C@H]1N2C(=O)NCc1ccco1 | -1.14 | –
ClCCN(CCCl)c1ccc(C=Nc2ccc(/C=C/c3ccnc4ccccc34)cc2)cc1 | -18.2 | –
CC(C)(C)c1ccc(CN2C(=O)CN=C(c3ccccc3)c3ccccc32)cc1 | – | 12.6 µM (active)
CC(C)COC(=O)n1c(=O)oc2ccc(S(=O)(=O)N3CCCCC3)cc21 | -9.49 | –
COc1cc([C@@H]2c3cc4c(cc3[C@H](OC(C)=O)[C@H]3COC(=O)[C@H]23)OCO4)cc(OC)c1OC | -43.8 | –
COc1ccc(CCNC(=O)CCn2c(=O)oc3ccccc32)cc1OC | -40.3 | –
O=c1[nH]c(=S)[nH]c(O)c1/C=C1\C=Nc2ccccc21 | -43.9 | –
Cn1c(=O)oc2cc(S(=O)(=O)N3CCC(C(=O)Nc4ccc(OC(F)(F)F)cc4)CC3)ccc21 | -44.1 | –
COc1ccccc1CNC(=O)C(Cc1ccccc1)NS(=O)(=O)c1ccc2c(c1)oc(=O)n2C (centres undefined) | -43 | –
CCCCOP(=O)(c1ccc(N(C)C)cc1)C(O)c1cc(OC)ccc1OC (centres undefined) | -35.4 | –
Cc1ccc(C(O)P(=O)(OC(C)C)c2ccc(N(C)C)cc2)cc1 (centres undefined) | -52.3 | –
CO[C@H]1[C@@H](O)[C@@H](C)O[C@H](O[C@H]2[C@H](Oc3cccc4c(O)c5c(=O)oc6ccc(C)c7c(=O)oc(c34)c5c67)O[C@H](C)[C@H](O)[C@@H]2O)[C@@H]1O | 8.18 | –
Brc1cc(Br)c(Oc2cc(Br)c(Br)cc2Br)cc1Br | -32.1 | –
CCN(CC)C(=O)Oc1ccc(OC(=O)N(CC)CC)cc1 | 33.9 | –
CCOP(=O)(OCC)C(Cc1ccccc1)N=C(c1ccccc1)c1ccccc1 (centres undefined) | -105 | –
Cc1ncoc1C(=O)NCC1=C(c2cccc3ccccc23)C[C@@H]2CC[C@H]1N2Cc1ccco1 | -59.5 | –
Cc1ccc2c(c1)C1C[N+](C)(CC(=O)c3ccccc3)CCC1N2C(=O)c1ccccc1Cl (centres undefined) | 4.92 | –
COc1ccccc1CNC(=O)Cn1c(=O)oc2cc(Cl)ccc21 | -34.9 | –
O=C1NC(=O)N(Cc2ccco2)C(=O)/C1=C\c1ccc(-c2ccc(F)cc2)o1 | – | 12.6 µM (active)
CN(C)CC1Oc2ccccc2OC1(O)c1ccccc1 (centres undefined) | – | 3.98 µM (active)
CC(C)OP(=O)(OC(C)C)C(Nc1ccccc1)c1cccc([N+](=O)[O-])c1 (centres undefined) | -16.4 | –
CCOC(=O)C(NS(=O)(=O)c1ccc(C)cc1)(C(F)(F)F)P(=O)(OCC(C)C)OCC(C)C (centres undefined) | -41.8 | –
COc1ccc2cc1Oc1ccc(cc1)C[C@H]1c3cc(c(OC)cc3CCN1C)Oc1c(O)c(OC)cc3c1[C@H](C2)N(C)CC3 | – | 7.94 µM (active)
COc1c(O)ccc2c1-c1c3c(cc4c1C(C2)N(C)CC4)OCO3 (centres undefined) | 4.22 | –
CCOC(=O)c1ccc(NC(=O)CCn2c(=O)oc3ccccc32)cc1 | -44.4 | –
COc1cc(Cn2c(N)c(C(=O)NCc3ccco3)c3nc4ccccc4nc32)cc(OC)c1OC | – | 17.8 µM (active)
O=C1CC(=O)N(Cc2ccccc2)C(=O)N1CCCCCCN1C(=O)CC(=O)N(Cc2ccccc2)C1=O | 17.5 | –
